Laboratory results from PubChem BioAssay (NCATS).
Records with an inconclusive call do not appear. Where a call stands in place of a potency, no number is given. Unmarked numbers belong to inactive results. Active and inactive are the calls of the source. Calls follow the shape of the dose curve; as a rule, active = well fitted curve in the direction sought with a large enough effect; inconclusive = small, poorly fitted or top-dose-only effect, or another doubt; inactive = no such curve, though single readings can be large; an effect the other way counts as inactive or inconclusive.

Experiments:
Furin (Homo sapiens) = Furin (Homo sapiens) (UniProt P09958); test: Furin counterscreen qHTS for Zika virus inhibitors (AID 1347149);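 also: purified recombinant full-length human furin enzyme at 5 nM; fluorescence gain from furin cutting a BOC-RVRR-AMC peptide substrate over 15 min; top concentration of the series differs between compounds; nearly all actives have a fitted effect of over 70% in size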
In short: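 Counterscreen measures cleavage of 2 microM BOC-RVRR-AMC, below its ~15 microM Km, by 5 nM full-length human furin at pH 7.0 after a 15-min compound preincubation. Inhibition derives from the 15-min fluorescence increase at 37C.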

[1] = Confirmatory screen GU Rhodamine qHTS for Zika virus inhibitors qHTS (AID 1347157); also: nearly all actives have a fitted effect of over 70% in size; also: potency is read from the fitted curve at half-maximal effect
In short: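 Unlinked NS2B/NS3, 25 nM; Rhod110 peptide, 1.5 microM; compounds, up to 114 microM. Reaction run 15 min at RT in 10 mM Tris-HCl pH 8.0, 0.01% Tween 20; kinetic fluorescence change fitted with a 4-parameter Hill model.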

[2] = Confirmatory screen NINDS Rhodamine qHTS for Zika virus inhibitors (AID 1347161); also: nearly all actives have a fitted effect of over 60% in size; also: potency is read from the fitted curve at half-maximal effect;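 as to activity change, negative = inhibition: purified Zika NS2B-NS3 protease with linked NS2B cofactor domain and Rhodamine110 peptide substrate; series mostly up to about 110 µM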
In short: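 Single-chain NS2B-NS3 protease, 25 nM, pH 8.0; compounds preincubated 15 min. Activity: Rhodamine110 release from 1.5 microM substrate over 15 min, room temperature, data fitted to 4-parameter Hill.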

[3] = test system: Zika virus NS2B-NS3 protease (linked construct); test: 384 well plate NINDS Rhodamine confirmatory qHTS for Zika virus inhibitors (AID 1347164); also: potency is read from the fitted curve at half-maximal effect; nearly all actives have a fitted effect of over 65% in size
In short: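 Cleavage of Ac-LKRR-Rhodamine 110 (10 microM final) by linked protease (final 5, 30 or 60 nM) was followed as fluorescence at 485/538 nm after 25 min, room temperature, dark. Compounds preincubated ~15 min.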

[4] = target: Rap guanine nucleotide exchange factor 3 (Homo sapiens) (UniProt O95398); test: Confirmatory qHTS for agonist of cAMP-regulated guanine nucleotide exchange factor 3 (EPAC1) (AID 1645881);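 also: EPAC1 catalysed release of BODIPY-GDP from Rap1B seen as fluorescence loss; nearly all actives have a fitted effect of over 75% in size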
[5] = target: Rap guanine nucleotide exchange factor 4 (Homo sapiens) (UniProt Q8WZA2); test: Confirmatory qHTS for agonist of cAMP-regulated guanine nucleotide exchange factor 4 (EPAC2) (AID 1645884);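 also: nucleotide exchange releases bodipy-GDP from Rap1 and this lowers its fluorescence; nearly all actives have a fitted effect of over 65% in size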
[6] = target: Rap guanine nucleotide exchange factor 4 (Homo sapiens) (UniProt Q8WZA2); test: Confirmatory qHTS for antagonist of cAMP-regulated guanine nucleotide exchange factor 4 (EPAC2) (AID 1645885); also: nearly all actives have a fitted effect of over 25% in size
[7] = target: Rap guanine nucleotide exchange factor 3 (Homo sapiens) (UniProt O95398); test: Counterscreen qHTS for antagonist of cAMP-regulated guanine nucleotide exchange factor 3 (EPAC1) (AID 1645888);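 also: fluorescence loss as bound BODIPY-GDP is released from Rap1B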
In short: (§1)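 Measured: fluorescence of BODIPY-GDP bound to Rap1B, which falls as exchange proceeds. Conditions include 50 uM competing GDP, 5 and 30 min reads, and a later cAMP challenge for antagonist detection.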

[8] = target: Rap guanine nucleotide exchange factor 3 (Homo sapiens) (UniProt O95398); test: Counterscreen qHTS for agonist of cAMP-regulated guanine nucleotide exchange factor 3 (EPAC1) (AID 1645889); also: nearly all actives have a fitted effect of over 40% in size
In short: as §1

[9] = Tertiary RLuc qRT-PCR qHTS assay for Zika virus inhibitors (AID 1347169); also: top concentration of the series differs between compounds; nearly all actives have a fitted effect of over 55% in size
In short: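 Inhibition of ZIKV-RLuc replication in Vero cells, read as Renilla luminescence 1-1.5 hrs after live-cell substrate addition, following 48-72 hrs infection at MOI 1-2 in presence of compound.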

Furin (Homo sapiens), sequence (P09958 whole entry, looked up): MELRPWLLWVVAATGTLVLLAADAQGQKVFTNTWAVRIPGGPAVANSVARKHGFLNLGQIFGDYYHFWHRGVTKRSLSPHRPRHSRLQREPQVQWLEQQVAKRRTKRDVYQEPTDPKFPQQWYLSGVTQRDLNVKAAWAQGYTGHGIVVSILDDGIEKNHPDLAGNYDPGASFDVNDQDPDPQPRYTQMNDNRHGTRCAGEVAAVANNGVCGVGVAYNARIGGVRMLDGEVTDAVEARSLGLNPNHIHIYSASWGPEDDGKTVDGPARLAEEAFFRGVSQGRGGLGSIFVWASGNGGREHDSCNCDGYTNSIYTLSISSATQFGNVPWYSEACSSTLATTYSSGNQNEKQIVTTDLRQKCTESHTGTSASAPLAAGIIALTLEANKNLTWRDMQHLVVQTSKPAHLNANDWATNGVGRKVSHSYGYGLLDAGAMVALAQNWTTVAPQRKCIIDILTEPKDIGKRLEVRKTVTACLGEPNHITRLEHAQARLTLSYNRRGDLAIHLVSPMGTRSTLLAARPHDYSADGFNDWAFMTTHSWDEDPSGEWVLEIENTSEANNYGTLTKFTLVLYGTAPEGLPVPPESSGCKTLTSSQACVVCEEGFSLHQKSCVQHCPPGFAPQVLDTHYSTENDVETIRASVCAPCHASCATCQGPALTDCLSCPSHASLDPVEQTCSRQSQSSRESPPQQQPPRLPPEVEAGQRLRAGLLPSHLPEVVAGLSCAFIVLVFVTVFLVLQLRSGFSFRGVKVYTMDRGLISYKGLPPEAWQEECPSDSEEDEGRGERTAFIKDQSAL
Rap guanine nucleotide exchange factor 3 (Homo sapiens), sequence (O95398 whole entry, looked up): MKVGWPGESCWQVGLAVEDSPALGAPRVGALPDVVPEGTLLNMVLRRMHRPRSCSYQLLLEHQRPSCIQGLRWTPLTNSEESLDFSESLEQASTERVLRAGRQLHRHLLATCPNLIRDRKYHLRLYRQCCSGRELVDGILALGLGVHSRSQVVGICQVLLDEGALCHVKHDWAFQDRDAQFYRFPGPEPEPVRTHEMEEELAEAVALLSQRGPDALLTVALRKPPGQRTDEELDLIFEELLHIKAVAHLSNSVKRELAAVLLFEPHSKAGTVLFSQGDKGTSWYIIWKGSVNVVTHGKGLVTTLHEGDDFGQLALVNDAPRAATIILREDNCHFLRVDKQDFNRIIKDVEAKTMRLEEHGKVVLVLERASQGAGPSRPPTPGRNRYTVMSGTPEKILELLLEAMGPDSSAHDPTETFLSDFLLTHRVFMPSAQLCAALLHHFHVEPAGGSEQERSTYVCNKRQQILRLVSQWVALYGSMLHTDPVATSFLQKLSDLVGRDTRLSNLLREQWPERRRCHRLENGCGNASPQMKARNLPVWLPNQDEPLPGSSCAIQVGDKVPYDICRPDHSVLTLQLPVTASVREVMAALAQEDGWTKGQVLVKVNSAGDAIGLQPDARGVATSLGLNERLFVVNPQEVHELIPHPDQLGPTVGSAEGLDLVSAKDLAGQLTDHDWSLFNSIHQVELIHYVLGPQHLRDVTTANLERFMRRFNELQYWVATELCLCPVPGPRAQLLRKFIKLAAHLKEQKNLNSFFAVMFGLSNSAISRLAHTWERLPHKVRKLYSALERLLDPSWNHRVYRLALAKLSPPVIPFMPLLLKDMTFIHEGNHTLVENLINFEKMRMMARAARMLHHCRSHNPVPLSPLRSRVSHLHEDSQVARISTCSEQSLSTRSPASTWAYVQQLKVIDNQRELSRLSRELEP
Rap guanine nucleotide exchange factor 4 (Homo sapiens), sequence (Q8WZA2 whole entry, looked up): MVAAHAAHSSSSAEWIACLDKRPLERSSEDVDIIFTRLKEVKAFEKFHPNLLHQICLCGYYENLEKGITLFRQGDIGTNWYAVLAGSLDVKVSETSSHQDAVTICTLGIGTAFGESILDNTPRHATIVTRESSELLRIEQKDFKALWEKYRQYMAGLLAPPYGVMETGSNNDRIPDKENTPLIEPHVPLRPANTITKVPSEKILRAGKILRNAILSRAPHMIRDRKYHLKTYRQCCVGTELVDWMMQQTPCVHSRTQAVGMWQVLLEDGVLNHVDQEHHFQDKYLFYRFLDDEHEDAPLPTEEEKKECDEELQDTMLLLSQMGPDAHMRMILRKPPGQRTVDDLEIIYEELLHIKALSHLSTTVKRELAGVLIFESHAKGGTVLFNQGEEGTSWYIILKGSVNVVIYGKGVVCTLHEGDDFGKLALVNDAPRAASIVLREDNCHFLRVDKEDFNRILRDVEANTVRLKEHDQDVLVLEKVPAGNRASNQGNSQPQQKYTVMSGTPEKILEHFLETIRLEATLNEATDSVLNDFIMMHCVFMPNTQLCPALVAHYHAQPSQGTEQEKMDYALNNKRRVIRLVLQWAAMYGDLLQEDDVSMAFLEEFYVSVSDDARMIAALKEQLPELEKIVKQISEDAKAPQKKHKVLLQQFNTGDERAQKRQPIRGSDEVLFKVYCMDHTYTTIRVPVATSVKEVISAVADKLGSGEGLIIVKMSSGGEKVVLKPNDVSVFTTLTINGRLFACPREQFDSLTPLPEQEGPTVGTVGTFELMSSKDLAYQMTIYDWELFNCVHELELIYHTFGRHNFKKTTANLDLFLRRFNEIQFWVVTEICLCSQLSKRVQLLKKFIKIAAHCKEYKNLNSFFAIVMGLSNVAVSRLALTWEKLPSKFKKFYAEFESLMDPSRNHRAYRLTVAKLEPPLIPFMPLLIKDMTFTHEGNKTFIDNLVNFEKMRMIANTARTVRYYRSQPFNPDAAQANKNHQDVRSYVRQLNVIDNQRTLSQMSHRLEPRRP

Compound: O=C(O)CCc1ccc(-c2ccc(Cl)cc2)n1-c1cccc(C(F)(F)F)c1
- Potency (Furin (Homo sapiens)): inactive
- Potency [1]: 7.08 µM (active)
- Potency [2]: 11.2 µM (active)
- Potency [3]: 44.7 µM (active)
- outcome [4]: inactive
- outcome [5]: inactive
- activity change, negative = inhibition [6]: 25.6% [at 12.7 µM]
- outcome [7]: inactive
- Potency [8]: inactive

Compound: Cc1c(Cl)cccc1NC(=O)CSc1ncccc1C(=O)Oc1ccccc1Cl
- Potency (Furin (Homo sapiens)): inactive
- Potency [1]: inactive
- Potency [2]: inactive
- Potency [9]: inactive

Compound: O=S(=O)(Nc1ccc(Cl)cc1)c1ccc(NS(=O)(=O)c2ccc3c(c2)OCCO3)cc1
- Potency (Furin (Homo sapiens)): inactive
- Potency [1]: 44.7 µM (active)
- Potency [2]: 35.5 µM (active)
- Potency [3]: 31.6 µM (active)

Compound: O=C(CSc1ncccc1C(=O)Oc1ccccc1Cl)Nc1ccccc1Cl
- Potency (Furin (Homo sapiens)): inactive
- Potency [1]: inactive
- Potency [2]: inactive
- Potency [9]: inactive

Compound: CCOc1ccccc1NC(=O)c1ccc2oc(=O)c(S(=O)(=O)c3ccc(F)cc3)cc2c1
- Potency (Furin (Homo sapiens)): inactive
- Potency [1]: inactive
- Potency [2]: inactive
- Potency [9]: inactive

Compound: COC(=O)c1ccc(C(=O)Nc2ccc(-c3nc4cc(NC(=O)c5ccc(C(=O)OC)cc5)ccc4o3)cc2)cc1
- Potency (Furin (Homo sapiens)): inactive
- Potency [1]: inactive
- Potency [2]: inactive
- Potency [9]: inactive
